Hits are enriched below; roughly 3.2% of the tested compounds scored in any of these assays.
ALOX15 inhib: qHTS Assay for Inhibitors of 15-hLO (15-human lipoxygenase). purified 15hLO-1, xylenol orange hydroperoxide absorbance. Potency, µM (series often up to 57.1 µM), without a hit: top-dose activity change, negative = inhibition, hits mostly inhibitors. hit rate 1.4% among 74,000; also: % is scaled to controls: 0 for no effect and ±100 for the full control effect; nearly all actives have a fitted effect of over 55% in size
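40 nM 15hLO-1 + cpd, 15 min RT; start w/ 50 uM AA (final), 6 min RT; stop/detect w/ 200 uM XO + 300 uM Fe(II) in 50 mM H2SO4, 30 min; A573/A405. Buffer 25 mM Hepes pH 7.5, 0.01% Triton X-100. No-enzyme wells as negative control.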
Hsp90 Hop PPI: qHTS Assay for Disrupters of an Hsp90 Co-Chaperone Interaction | Hsp90 C-terminal peptide / TPR2A (Hop) interaction, human | Potency, µM (doses to about 57 µM), for inactives: at the highest dose activity change, negative = inhibition | hit rate 0.44% among 71,000 | AlphaScreen TPR2A-His6 binding biotin-Hsp90 C-terminal peptide; active = well fitted curve in either direction with a large enough effect; inconclusive = small, poorly fitted or top-dose-only effect, or another doubt; also: % is scaled to controls: 0 for no effect and ±100 for the full control effect
USP2a inhib: qHTS Assay for Inhibitors of Ubiquitin-specific Protease USP2a; Ubiquitin carboxyl-terminal hydrolase 2 (Homo sapiens), O75604; USP2a enzymatic assay, qHTS inhibition; Potency, µM (highest dose often 38.3 µM), inactives show top-dose activity change, negative = inhibition, most hits filed as inhibitors; hit rate 0.1% among 60,000; AID 927, 2007; also: nearly all actives have a fitted effect of over 60% in size
Target sequence (O75604 whole entry, looked up): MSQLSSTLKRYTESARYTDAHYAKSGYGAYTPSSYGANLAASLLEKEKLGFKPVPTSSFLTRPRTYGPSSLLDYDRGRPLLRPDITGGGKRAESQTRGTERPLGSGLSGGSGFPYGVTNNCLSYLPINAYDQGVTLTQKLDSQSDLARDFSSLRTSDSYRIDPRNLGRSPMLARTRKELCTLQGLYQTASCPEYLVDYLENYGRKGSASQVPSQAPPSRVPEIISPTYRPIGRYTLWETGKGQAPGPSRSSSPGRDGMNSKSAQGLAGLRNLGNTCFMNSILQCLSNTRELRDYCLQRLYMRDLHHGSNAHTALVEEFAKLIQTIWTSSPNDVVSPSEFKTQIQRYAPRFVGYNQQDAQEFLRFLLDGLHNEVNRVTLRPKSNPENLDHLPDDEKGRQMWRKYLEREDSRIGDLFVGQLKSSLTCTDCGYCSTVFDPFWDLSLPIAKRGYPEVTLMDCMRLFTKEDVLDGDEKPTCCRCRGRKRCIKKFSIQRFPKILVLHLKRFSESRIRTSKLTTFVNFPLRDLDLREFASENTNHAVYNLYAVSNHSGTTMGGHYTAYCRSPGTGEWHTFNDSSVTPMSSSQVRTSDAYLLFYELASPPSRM
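USP2 core (20nM final) preincubated 30 min RT with compound, then Ub-PLA2 20nM and NBD C6-HPC 20uM final added; buffer 20mM Tris-HCl pH 8.0, 2mM CaCl2. Fluorescence Ex 460/Em 535 read at 0 and 2.5 h; normalized to NEM.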
Tau filament bind: qHTS Assay for Tau Filament Binding. Microtubule-associated protein tau (Homo sapiens), P10636. Potency, µM (top dose mostly 57.1 µM), inactives show at the highest dose activity change, negative = inhibition. AID 596, 2007. recombinant tau filaments, thioflavin S fluorescence, 15 h; filaments grown with octadecylsulfate alongside compound. hit rate 2% among 71,000;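 also: % is scaled to controls: 0 for no effect and ±100 for the full control effect; actives lower thioflavin S fluorescence by blocking filaments or displacing dye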
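ThS-based fibril read: tau 1 uM final, inducer ODS 30 uM final, 37 C for 15 h, ex 450/em 510 nm.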
* hit, by the source's call; i = inactive; u = inconclusive; x = no result shown; ! = repeats disagree; [ ] = another dose, or the depositor's remark. Unless noted, calls follow the shape of the dose curve; as a rule, active = well fitted curve in the direction sought with a large enough effect; inconclusive = small, poorly fitted or top-dose-only effect, or another doubt; inactive = no such curve, though single readings can be large; an effect the other way counts as inactive or inconclusive. Potency is read from the fitted curve at half-maximal effect.

SMILES	ALOX15 inhib	Hsp90 Hop PPI	USP2a inhib	Tau filament bind
COc1ccc2[nH]cc(CCNc3nc(-c4ccoc4)nc4ccccc34)c2c1	-6%	-12%	u	4µM*
CO[C@H]1/C=C/O[C@@]2(C)Oc3c(C)c(O)c4c(O)c(c5c(c4c3C2=O)NC2(CCN(CC(C)C)CC2)N=5)=NC(=O)/C(C)=C\C=C\[C@H](C)[C@H](O)[C@@H](C)[C@@H](O)[C@@H](C)[C@H](OC(C)=O)[C@@H]1C	u	-13%	x	0.4µM*
COc1cc(OC)c2c(c1Cl)O[C@@]1(C2=O)[C@H](C)CC(=O)C[C@@H]1OC	3%[25.6 µM]	-3%[26 µM]	-6%[17.1 µM]	5%[25.6 µM]
COc1ccc(C(=O)c2oc3ccccc3c2N)cc1	-22%	16%	-12%	13µM*
CCCCNc1nc(C)nc2c1nc(-c1ccccc1)n2CCN1CCCCC1	13µM*	-7%	x	59%
O=C(Nc1ccc(Cl)cc1C(=O)Nc1ccncc1)c1ccco1	2.5µM*	-6%	22%	-17%
O=c1c(-c2ccc(F)cc2)nc2cncnc2n1Cc1ccc(F)cc1	7%	1%	52%	13µM*
CCN1CCN(CCC(=O)Nc2ccccc2OC)CC1	17%	1%	-7%	8%
O=C1C(Cl)=C(N2CCCCC2)C(=O)N1c1ccccc1	16µM*	u	-5%	-4%
C[n+]1cc2c3c(ccc2c2ccc4cc5c(cc4c21)OCO5)OCO3	10µM*	-7%[26 µM]	u	u
COc1ccccc1CNc1ncncc1-c1ccccc1C	u	-2%	-9%	4%
COc1cc(NC(=O)NCCN2CCN(c3ccc(Cl)cc3)CC2)ccc1C	u	-18%	9%	13µM*
CCOc1ccc(OCC)c(NC(=O)C2CCN(c3ncccn3)CC2)c1	4%	-2%	4%	0%
CCOC(=O)c1c2c(n3ccccc13)C(=O)c1ccccc1C2=O	1%[11.4 µM]	-17%[11 µM]	x	-25%[11.4 µM]
Cc1ccccc1N1C(=O)C(Cl)=C(N2CCCCCC2)C1=O	10µM*	u	-4%	13µM*
CC(C)(C)NC(=O)c1ccc2nccnc2c1	4%	-2%	0%	-6%
CCOC(=O)C1=C(CSc2nc(C)ccc2C#N)OC(N)=C(C#N)C1c1cccc(OC)c1OC (configuration not stated)	20µM*	-6%	42%	0%
Cn1c(=O)c(-c2ccc(F)c(F)c2)nc2cncnc21	-3%	-2%	125%	-15%
Nc1ncnc2c1ncn2[C@@H]1O[C@H](COP(=O)(O)OP(=O)(O)O)[C@@H](O)[C@H]1O	9%[25.6 µM]	x	x	x
CCOC(=O)C1CCN(C(=O)Nc2ccc3c(c2)nc(C)n3C)CC1	2%	0%	-1%	2%
COc1ccccc1CNC(=O)C1CCCN1S(=O)(=O)c1cccc2cccnc12 (configuration not stated)	-6%	-2%	x	10%
CN1CCc2c(cc(O)c(O)c2Cl)[C@H](c2cccc(Cl)c2)C1	16µM*	13µM*	19%	-8%
COc1ccc2[nH]cc(CCNc3ncncc3-c3ccccc3C)c2c1	-4%	-23%	85%	-10%
COc1ccc(CNc2ncncc2-c2ccc(N(C)C)cc2)c(OC)c1	20µM*	-27%	0%	u
O=C(O)CNCC1COc2ccccc2O1 (configuration not stated)	-7%	-4%	-3%	-6%
SMILES	ALOX15 inhib	Hsp90 Hop PPI	USP2a inhib	Tau filament bind
CN(C)c1ncc2nc(-c3cc(F)cc(F)c3)c(=O)n(Cc3cccs3)c2n1	7.9µM*	0%	98%	-4%
CN(C)c1ccc(-c2ccc3ncnc(NC4CC4)c3c2)cc1	13%	-3%	90%	u
Cc1nc2c(c(=O)n1Cc1ccccc1Cl)c1nc3ccccc3nc1n2Cc1ccco1	u	-5%	-18%	16µM*
Oc1ccc(/C=C\c2cc(O)cc(O)c2)cc1	u	-9%	u	32µM*!
Cn1c(SCC2CCCCC2)nnc1-c1ccncc1	14%	0%	21%	11%
CCOc1ccc(NS(=O)(=O)c2ccc3[nH]cc(C(=O)NC(C)CC)c(=O)c3c2)cc1 (configuration not stated)	25µM*	-4%	34%	3%
O=C1OC2(c3ccc(O)cc3Oc3cc(O)ccc32)c2c1c(-c1ccccc1)c(-c1ccccc1)c(-c1ccccc1)c2-c1ccccc1	1µM*	u	x	i[11.4 µM]
O=[N+]([O-])c1cc(Cl)cc2c1nc(NCCO)c1ccccc12	-15%[11.4 µM]	-9%[11 µM]	x	4µM*
O=c1c2c3nc4ccccc4nc3n(/N=C/c3ccco3)c2ncn1CCC1=CCCCC1	-20%	0%	36%	7.9µM*
CCNc1ncc2nc(CCc3ccccc3)c(=O)n(C3CC3)c2n1	-8%	0%	-19%	102%
COc1ccccc1CNC(=O)N[C@@H](Cc1ccccc1)C(=O)O	3%	-2%	-4%	-13%
O=C1Nc2cccnc2Sc2ccccc21	16µM*	-2%	-3%	-4%
Cc1cc(C(=O)O)ccc1-n1c(C)ccc1C	u	-6%	-13%	-6%
O=c1cc(C(F)F)oc2c1ccc1ccccc12	13µM*	0%	-4%	-13%
C=CCn1c(=O)/c(=C/c2ccc(C)o2)s/c1=C(/C#N)C(=O)c1ccccc1	16µM*	u	22%	46%
Cc1nc2cnc(N(C)C)nc2n(Cc2cccs2)c1=O	-4%	7%	37%	-7%
O=c1cc(-c2ccccc2)oc2c(O)c(O)ccc12	5µM*	x	-6%	x
CCOc1ccccc1N1CSC2=C(C#N)C(c3c(OC)ccc4ccccc34)CC(=O)N2C1 (configuration not stated)	u	-4%[2.3 µM]	x	25µM*
Cc1nc2cnc(N(C)C)nc2n(Cc2ccc(F)cc2)c1=O	-25%	19%	10%	-3%
COc1cccc(-c2cncnc2NCc2cccc(C)c2)c1	-8%	0%	-1%	9%
Cc1ccc(C(=O)CSC2=NC(N)=C(C#N)C3(CCCCC3)C2C(N)=O)cc1 (configuration not stated)	u	-16%[11 µM]	20%[7.66 µM]	3.2µM*
Cc1[nH]nc2c1C(c1ccccc1)C1=C(CC(C)(C)CC1=O)N2 (configuration not stated)	9%	-2%	-6%	8%
COc1cc(NC(=O)C2CCCCN2)ccc1OCC(C)C (configuration not stated)	-28%	1%	5%	-22%
CCOC(=O)c1oc2ccccc2c1CSc1nnnn1-c1ccc(C)cc1	1µM*	u	6%	-2%
Cc1sc2nc3ccc(N4CCCCC4)nn3c(=O)c2c1C	-8%	1%	7%	26%
Cc1cc(C)n(-c2ccc(C(=O)Nc3sccc3C(N)=O)cc2)n1	-8%	-3%	-7%	-24%
O=c1c(-c2cc(F)cc(F)c2)nc2cncnc2n1Cc1ccc(F)cc1	7.9µM*	-11%	69%	u
COc1ccc(S(=O)(=O)N(C(C)=O)c2ccc3oc(=O)sc3c2)cc1	5µM*	-15%	22%	-1%

Screens from PubChem.
